# Laboratory results taken from the supplement of paper PMC10037445.
# Values joined by “and” are separate entries in the source; they are usually repeats but may differ in a detail not shown here. Identical values can stand only once. Whole data set: some 2,900 compounds, median “NF-kB SEAP reporter activity, fold change vs agonist alone” near 0.99, cut for the highest 2% near 2.6. Shown is part of a subset that was picked to be rich in the highest values.
# Assays:
# RAW-Dual [1] = assay: NF-kB SEAP reporter activity, fold change vs agonist alone; cytotoxicity flag (confluency mask): not cytotoxic; higher = enhanced NF-kB activity
# In short: (§1)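 RAW-Dual macrophages were seeded in DMEM at 50,000 cells/well in 384-well plates, given 50 nL of library stock by pin tool, and given a PRR agonist 1 h later. Plates were held at 37 °C, 5% CO2 for 20 hours, after which supernatant was read for IRF by QuantiLuc luminescence and for NF-κB by QuantiBlue absorbance at 620 nm. Reporter activity is expressed as fold change over wells that received agonist alone. A well was called cytotoxic when IncuCyte confluency fell below 70% of agonist controls in both mask sets.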
# RAW-Dual [2] = assay: NF-kB SEAP reporter activity, fold change vs agonist alone; higher = enhanced NF-kB activity; settings: library stock concentration (final ~1000-fold dilution): 10 mM
# In short: as §1
# RAW-Dual [3] = assay: NF-kB SEAP reporter activity, fold change vs agonist alone; cytotoxicity flag (confluency mask): cytotoxic (confluency <70% of control); higher = enhanced NF-kB activity
# In short: as §1
# [4] = agonist: ODN 1826 (TLR9) 0.5 ug/mL
# [5] = agonist: Pam2CSK4 (TLR2/6) 0.1 ug/mL
# [6] = agonist: Pam3CSK4 (TLR2/1) 0.1 ug/mL
# [7] = cytotoxicity flag (confluency mask): not cytotoxic, agonist: Imiquimod (TLR7) […]
# [8] = cytotoxicity flag (confluency mask): not cytotoxic, agonist: MPLA (TLR4) […]
smiles,measurement,setting,value
Cc1[nH]nc(C(F)(F)F)c1Cc1sc2c(c1C(=O)N1CC(C)(O)CO1)c(=O)n(C)c(=O)n2C(C)C (stereo unspecified) (library stock concentration (final ~1000-fold dilution): 10 mM),NF-kB SEAP reporter activity,RAW-Dual [1]; agonist: LPS (TLR4) 0.1 ug/mL,1.81
same,NF-kB SEAP reporter activity,RAW-Dual [1]; [4],1.27
same,NF-kB SEAP reporter activity,RAW-Dual [1]; [5],0.918
same,NF-kB SEAP reporter activity,RAW-Dual [1]; [6],1.06
CC1c2cccc(O)c2C(=O)C2=C(O)C3(O)C(=O)C(C(N)=O)=C(O)C(N(C)C)C3C(O)C21 (stereo unspecified) (library stock concentration (final ~1000-fold dilution): 10 mM),NF-kB SEAP reporter activity,RAW-Dual [1]; agonist: LPS (TLR4) 0.1 ug/mL,1.81
same,NF-kB SEAP reporter activity,RAW-Dual [1]; [4],0.966
same,NF-kB SEAP reporter activity,RAW-Dual [1]; [5],0.896
same,NF-kB SEAP reporter activity,RAW-Dual [1]; [6],0.885
Cc1cc(N=Nc2ccc(S(=O)(=O)Nc3ccccn3)cc2)c(N)cc1O (library stock concentration (final ~1000-fold dilution): 10 mM),NF-kB SEAP reporter activity,RAW-Dual [1]; agonist: LPS (TLR4) 0.1 ug/mL,3.77
same,NF-kB SEAP reporter activity,RAW-Dual [1]; [4],2.32
same,NF-kB SEAP reporter activity,RAW-Dual [1]; [5],0.966
same,NF-kB SEAP reporter activity,RAW-Dual [1]; [6],2.13
Cc1cc(N=Nc2ccc3c(c2)CCC(=O)N3)c(N)cc1O (library stock concentration (final ~1000-fold dilution): 10 mM),NF-kB SEAP reporter activity,RAW-Dual [1]; agonist: LPS (TLR4) 0.1 ug/mL,1.42
same,NF-kB SEAP reporter activity,RAW-Dual [1]; [4],1.33
same,NF-kB SEAP reporter activity,RAW-Dual [1]; [5],0.692
same,NF-kB SEAP reporter activity,RAW-Dual [1]; [6],1.22
CC(=O)N1CCC(Nc2cc(C(=O)NCC(O)CN3CCc4ccccc4C3)ncn2)CC1 (stereo unspecified) (library stock concentration (final ~1000-fold dilution): 10 mM),NF-kB SEAP reporter activity,RAW-Dual [1]; agonist: LPS (TLR4) 0.1 ug/mL,1.08
same,NF-kB SEAP reporter activity,RAW-Dual [1]; [4],0.948
same,NF-kB SEAP reporter activity,RAW-Dual [1]; [5],1.13
same,NF-kB SEAP reporter activity,RAW-Dual [1]; [6],1.17
O=C(O)C1=C/C(=N\Nc2ccc(S(=O)(=O)Nc3ccccn3)cc2)C=CC1=O,NF-kB SEAP reporter activity,RAW-Dual [2]; [7],1.07
same,NF-kB SEAP reporter activity,RAW-Dual [2]; [8],1.31
Cc1[nH]nc(C(F)(F)F)c1Cc1sc2c(c1C(=O)N1CC(C)(O)CO1)c(=O)n(C)c(=O)n2C(C)C (stereo unspecified),NF-kB SEAP reporter activity,RAW-Dual [2]; [7],1.11
same,NF-kB SEAP reporter activity,RAW-Dual [2]; [8],1.25
Cc1cc(N=Nc2ccc(S(=O)(=O)Nc3ccccn3)cc2)c(N)cc1O,NF-kB SEAP reporter activity,RAW-Dual [2]; [7],1.38
same,NF-kB SEAP reporter activity,RAW-Dual [2]; [8],2.48
O=C(c1ccccc1)C(O)O (library stock concentration (final ~1000-fold dilution): 10 mM),NF-kB SEAP reporter activity,RAW-Dual [1]; agonist: LPS (TLR4) 0.1 ug/mL,1.12
same,NF-kB SEAP reporter activity,RAW-Dual [1]; [4],1.04
same,NF-kB SEAP reporter activity,RAW-Dual [1]; [5],1.14
same,NF-kB SEAP reporter activity,RAW-Dual [1]; [6],1.07
Cc1cc(C)nc(NC(=S)N2CCN(Cc3ccc(C(F)(F)F)cc3)CC2)c1,NF-kB SEAP reporter activity,RAW-Dual [2]; [7],0.758
same,NF-kB SEAP reporter activity,RAW-Dual [2]; [8],0.954
CC(=O)N1CCC(Nc2cc(C(=O)NCC(O)CN3CCc4ccccc4C3)ncn2)CC1 (stereo unspecified),NF-kB SEAP reporter activity,RAW-Dual [2]; [7],0.92
same,NF-kB SEAP reporter activity,RAW-Dual [2]; [8],1.03
Cc1cc(N=Nc2ccc3c(c2)CCC(=O)N3)c(N)cc1O,NF-kB SEAP reporter activity,RAW-Dual [2]; [7],1.35
same,NF-kB SEAP reporter activity,RAW-Dual [2]; [8],1.77
O=C(c1ccccc1)C(O)O,NF-kB SEAP reporter activity,RAW-Dual [2]; [8],1.19
Cc1cc(C)nc(NC(=S)N2CCN(Cc3ccc(C(F)(F)F)cc3)CC2)c1 (library stock concentration (final ~1000-fold dilution): 10 mM),NF-kB SEAP reporter activity,RAW-Dual [1]; agonist: LPS (TLR4) 0.1 ug/mL,0.783
same,NF-kB SEAP reporter activity,RAW-Dual [1]; [4],0.834
same,NF-kB SEAP reporter activity,RAW-Dual [1]; [5],0.805
same,NF-kB SEAP reporter activity,RAW-Dual [1]; [6],0.809
O=C(O)C1=C/C(=N\Nc2ccc(S(=O)(=O)Nc3ccccn3)cc2)C=CC1=O (library stock concentration (final ~1000-fold dilution): 10 mM),NF-kB SEAP reporter activity,RAW-Dual [1]; agonist: LPS (TLR4) 0.1 ug/mL,1.65
same,NF-kB SEAP reporter activity,RAW-Dual [1]; [4],1.26
same,NF-kB SEAP reporter activity,RAW-Dual [1]; [5],0.969
same,NF-kB SEAP reporter activity,RAW-Dual [1]; [6],0.851
CCC(=O)OC1CC(=O)OC(C)C/C=C/C=C/C(O)C(C)CC(CC=O)C(OC2OC(C)C(OC3CC(C)(O)C(OC(=O)CC)C(C)O3)C(N(C)C)C2O)C1OC (stereo unspecified) (library stock concentration (final ~1000-fold dilution): 10 mM),NF-kB SEAP reporter activity,RAW-Dual [1]; agonist: LPS (TLR4) 0.1 ug/mL,0.93
same,NF-kB SEAP reporter activity,RAW-Dual [1]; [4],1.02
same,NF-kB SEAP reporter activity,RAW-Dual [1]; [5],1.06
same,NF-kB SEAP reporter activity,RAW-Dual [1]; [6],1.21
CCC(=O)OC1CC(=O)OC(C)C/C=C/C=C/C(O)C(C)CC(CC=O)C(OC2OC(C)C(OC3CC(C)(O)C(OC(=O)CC)C(C)O3)C(N(C)C)C2O)C1OC (stereo unspecified),NF-kB SEAP reporter activity,RAW-Dual [2]; [7],0.961
same,NF-kB SEAP reporter activity,RAW-Dual [2]; [8],1.07
CC1c2cccc(O)c2C(=O)C2=C(O)C3(O)C(=O)C(C(N)=O)=C(O)C(N(C)C)C3C(O)C21 (stereo unspecified),NF-kB SEAP reporter activity,RAW-Dual [2]; [8],1.13
COc1ccc2c(c1O)-c1c(O)c(OC)cc3c1C(C2)[N+](C)(C)CC3 (stereo unspecified) (library stock concentration (final ~1000-fold dilution): 10 mM),NF-kB SEAP reporter activity,RAW-Dual [1]; agonist: LPS (TLR4) 0.1 ug/mL,1.1 and 1.18
same,NF-kB SEAP reporter activity,RAW-Dual [1]; [4],0.935 and 1.11
same,NF-kB SEAP reporter activity,RAW-Dual [1]; [5],1.01 and 1.08
same,NF-kB SEAP reporter activity,RAW-Dual [1]; [6],0.967 and 1.08
CC(C)(NS(=O)(=O)c1ccc2c(Cl)cnc(NC(=N)N)c2c1)C(=O)O.Cl,NF-kB SEAP reporter activity,RAW-Dual [2]; [7],0.99
same,NF-kB SEAP reporter activity,RAW-Dual [2]; [8],0.923
CC(C)(NS(=O)(=O)c1ccc2c(Cl)cnc(NC(=N)N)c2c1)C(=O)O.Cl (library stock concentration (final ~1000-fold dilution): 10 mM),NF-kB SEAP reporter activity,RAW-Dual [1]; agonist: LPS (TLR4) 0.1 ug/mL,1.1
same,NF-kB SEAP reporter activity,RAW-Dual [1]; [4],1.01
same,NF-kB SEAP reporter activity,RAW-Dual [1]; [5],0.913
same,NF-kB SEAP reporter activity,RAW-Dual [1]; [6],0.764
Cl.Nc1ncccc1-c1nc2ccc(-c3ccccc3)nc2n1-c1ccc(C2(N)CCC2)cc1 (library stock concentration (final ~1000-fold dilution): 10 mM),NF-kB SEAP reporter activity,RAW-Dual [3]; agonist: LPS (TLR4) 0.1 ug/mL,0.954
same,NF-kB SEAP reporter activity,RAW-Dual [3]; [4],0.218
same,NF-kB SEAP reporter activity,RAW-Dual [3]; [5],0.921
same,NF-kB SEAP reporter activity,RAW-Dual [3]; [6],1.38
Cl.Nc1ncccc1-c1nc2ccc(-c3ccccc3)nc2n1-c1ccc(C2(N)CCC2)cc1,NF-kB SEAP reporter activity,"RAW-Dual [2]; cytotoxicity flag (confluency mask): cytotoxic (confluency <70% of control), agonist: Imiquimod (TLR7) […]",1.7
same,NF-kB SEAP reporter activity,"RAW-Dual [2]; cytotoxicity flag (confluency mask): cytotoxic (confluency <70% of control), agonist: MPLA (TLR4) […]",1.8
COc1cc2c(cc1OC)C1CC(OC(=O)C(N)C(C)C)C(CC(C)C)CN1CC2.Cc1ccc(S(=O)(=O)O)cc1.Cc1ccc(S(=O)(=O)O)cc1 (stereo unspecified),NF-kB SEAP reporter activity,RAW-Dual [2]; [7],1.07
same,NF-kB SEAP reporter activity,RAW-Dual [2]; [8],1.11
COc1cc2c(cc1OC)C1CC(OC(=O)C(N)C(C)C)C(CC(C)C)CN1CC2.Cc1ccc(S(=O)(=O)O)cc1.Cc1ccc(S(=O)(=O)O)cc1 (stereo unspecified) (library stock concentration (final ~1000-fold dilution): 10 mM),NF-kB SEAP reporter activity,RAW-Dual [1]; agonist: LPS (TLR4) 0.1 ug/mL,1.11
same,NF-kB SEAP reporter activity,RAW-Dual [1]; [4],0.207
same,NF-kB SEAP reporter activity,RAW-Dual [1]; [5],0.856
same,NF-kB SEAP reporter activity,RAW-Dual [1]; [6],0.889
CC1CCN(C(=O)CC#N)CC1N(C)c1ncnc2[nH]ccc12 (stereo unspecified),NF-kB SEAP reporter activity,RAW-Dual [2]; [7],1.31
same,NF-kB SEAP reporter activity,RAW-Dual [2]; [8],1.05
